# Experimental data as given in PubChem BioAssay (NCI).
# The panel holds about 83,000 compounds, 20% with a hit somewhere; the sample as a whole holds those more often.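 Cells were grown in 96-well plates and exposed to the test compound at a single concentration for 48 hours; results are reported as percent growth, with values below 10 considered active.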 Calls of active or inactive are those of the source.
# Key:
# Test in all cases: NCI-60 one-dose screen, 48 h (100 = growth as untreated, 0 = no growth, -100 = all killed)
# Conditions in all cases: 10 µM unless noted
# T-47D breast = tested on: T-47D breast
# BT-549 breast = tested on: BT-549 breast
# MDA-MB-435 melanoma = tested on: MDA-MB-435 melanoma
# SW-620 colon = tested on: SW-620 colon
# MCF7 breast = tested on: MCF7 breast
# HCT-116 colon = tested on: HCT-116 colon
# HCC-2998 colon = tested on: HCC-2998 colon
# KM12 colon = tested on: KM12 colon
SMILES,growth (T-47D breast),growth (BT-549 breast),growth (MDA-MB-435 melanoma),growth (SW-620 colon),growth (MCF7 breast),growth (HCT-116 colon),growth (HCC-2998 colon),growth (KM12 colon)
NC(=O)c1cc(I)ccc1NC(=O)/C=C/c1ccccc1Cl,26.6% (inactive),70.1% (inactive),-31.8% (active),26.9% (inactive),7.38% (active),14.5% (inactive),23.4% (inactive),10.6% (inactive)
COc1ccc(NC(=O)c2ccc(/C=C/C(=O)c3ncc[nH]3)cc2)cc1,68.5% (inactive),78.8% (inactive),67.1% (inactive),34.5% (inactive),25.1% (inactive),71.5% (inactive),83.9% (inactive),27.5% (inactive)
COc1cc(-c2nn(-c3ccc(C(=O)O)cc3)cc2C(=O)O)ccc1O,93.2% (inactive),70.3% (inactive),-5.36% (active),32.1% (inactive),35.3% (inactive),86.6% (inactive),91.3% (inactive),42.5% (inactive)
COc1ccc(C2C(C#N)=C(N)Oc3n[nH]c(-c4cccs4)c32)cc1I (configuration not stated),94.4% (inactive),92.1% (inactive),66.7% (inactive),83.8% (inactive),69.4% (inactive),91.9% (inactive),95.9% (inactive),86.2% (inactive)
COc1ccc(/C=N/C2=C(C#N)C(c3ccc(N(C)C)cc3)c3ccc4ccccc4c3O2)cc1 (configuration not stated),72% (inactive),48.4% (inactive),4% (active),46.1% (inactive),45% (inactive),43.4% (inactive),96.3% (inactive),44.1% (inactive)
Nc1ccc(-c2cc3c(NCc4ccccc4)ncnc3s2)cc1,52.4% (inactive),78.2% (inactive),93.7% (inactive),105% (inactive),72.5% (inactive),95.6% (inactive),92.6% (inactive),88.6% (inactive)
COc1cc(C(=O)/C=C/c2cccnc2Nc2ccc(Cl)cc2)cc(OC)c1OC,-67.3% (active),-19.1% (active),-58% (active),-71.5% (active),-54.4% (active),-55.7% (active),-84.3% (active),-86.8% (active)
NS(=O)(=O)c1ccc(CN=C2NC(=O)S/C2=C\c2ccc(Br)cc2)cc1,99.2% (inactive),103% (inactive),101% (inactive),97.9% (inactive),93.5% (inactive),94.7% (inactive),107% (inactive),109% (inactive)
N#Cc1c(N)n(CCNC(=O)c2ccccc2)c2nc3ccccc3nc12,95.4% (inactive),140% (inactive),95.9% (inactive),123% (inactive),109% (inactive),102% (inactive),97.4% (inactive),114% (inactive)
N=C(N)c1ccc(-c2ccc(-c3ccc4ccccc4c3)s2)s1,7.01% (active),82.5% (inactive),11.3% (inactive),-70.9% (active),-66.7% (active),-70.5% (active),-69.1% (active),-27.2% (active)
Cc1cc(N2CCOCC2)nc(N[C@@H]2CCC[C@H](Nc3ccnc4cc(Cl)ccc34)C2)n1,-56.6% (active),26% (inactive),-83% (active),-1.97% (active),5.31% (active),-6.15% (active),11.2% (inactive),20.6% (inactive)
CCCCn1c(-c2ccc(C(=O)O/N=C(\N)c3ccc4c(c3)OCO4)cc2)nc(-c2ccccc2)c1-c1ccccc1,0.0231% (active),54.5% (inactive),46.1% (inactive),60.3% (inactive),48.1% (inactive),4.35% (active),61.5% (inactive),36.8% (inactive)
CC(=O)O[C@H]1CC[C@]2(C)[C@H]3CC=C4[C@@H]5CC(C)(C)CC[C@]5(C(=O)NCCNCCN)CC[C@@]4(C)[C@]3(C)CC[C@H]2C1(C)C,-46.5% (active),92.8% (inactive),-55.5% (active),-84.6% (active),-90.7% (active),-91.2% (active),-92.1% (active),19.7% (inactive)
O=Nc1c(O)c(Cl)cc2ccccc12,-4.57% (active),83.7% (inactive),91.8% (inactive),46.2% (inactive),49.6% (inactive),31.5% (inactive),115% (inactive),79.5% (inactive)
CCOC(=O)c1c(C)oc2ncnc(N3CCN(C(=O)COc4ccc(SC)cc4)CC3)c12,61.7% (inactive),90.8% (inactive),103% (inactive),102% (inactive),92.6% (inactive),91.6% (inactive),110% (inactive),95.6% (inactive)
CC1=C[C@H]2c3c(c(O)c(O)c4oc(-c5ccccc5)cc(=O)c34)[C@H](c3cc(O)c(O)c4oc(-c5ccccc5)cc(=O)c34)[C@H]2C(C)(C)C1,4.7% (active),0.289% (active),-32.9% (active),7.43% (active),9.62% (active),-56.3% (active),0.939% (active),-14.9% (active)
COc1cc(-c2nn(-c3ccc(C)cc3)cc2C(=O)O)ccc1O,89.5% (inactive),103% (inactive),87.3% (inactive),103% (inactive),93.4% (inactive),99.7% (inactive),92.5% (inactive),64.7% (inactive)
CCNc1ncnc2c1cnn2C1CCCO1 (configuration not stated),104% (inactive),105% (inactive),103% (inactive),100% (inactive),102% (inactive),100% (inactive),109% (inactive),99.1% (inactive)
O=C1c2ccccc2C(=O)c2c1ccc1[nH]c(-c3cccs3)nc21,56.1% (inactive),65.5% (inactive),101% (inactive),90.7% (inactive),66.4% (inactive),70.5% (inactive),99.3% (inactive),70.5% (inactive)
COC(=O)[C@]12CCC(C)(C)C[C@H]1[C@H]1C(=O)C[C@@H]3[C@@]4(C)c5c([nH]c6ccccc6c5=O)C(C)(C)[C@@H]4CC[C@@]3(C)[C@]1(C)CC2,52.6% (inactive),76.4% (inactive),57.5% (inactive),71.2% (inactive),44.5% (inactive),33.8% (inactive),72.3% (inactive),72.9% (inactive)
Cn1cc(C(=O)c2nc(-c3c[nH]c4ccc(F)cc34)no2)c2cc(F)ccc21,92.1% (inactive),92.5% (inactive),64% (inactive),87.9% (inactive),58.1% (inactive),99.8% (inactive),97.4% (inactive),79.2% (inactive)
COc1ccc(N=Nc2nccs2)c(O)c1,36.5% (inactive),74.1% (inactive),58.7% (inactive),34.4% (inactive),20.4% (inactive),22.3% (inactive),60.8% (inactive),33.3% (inactive)
COc1cccc(-c2nc3sccn3c2-c2ccnc(NCCNS(=O)(=O)c3ccc(F)cc3)c2)c1,-4.43% (active),9.19% (active),23.3% (inactive),42.5% (inactive),18.7% (inactive),22.2% (inactive),50.1% (inactive),22.3% (inactive)
c1ccc(CCNc2ncnc3[nH]ncc23)cc1,79.3% (inactive),97.7% (inactive),112% (inactive),113% (inactive),130% (inactive),98.3% (inactive),115% (inactive),109% (inactive)
COc1ccc(/C=C\c2cc(OC)c(OC)c(OC)c2)cc1OC(=O)c1cccc(Cn2cc(CCOC(=O)[C@H](N)Cc3cn(C)c4ccccc34)nn2)c1,70.2% (inactive),3.82% (active),-32.7% (active),28.6% (inactive),12.6% (inactive),3.68% (active),20.7% (inactive),5.51% (active)
COc1ccccc1NS(=O)(=O)c1ccc2oc(SC(C)C)nc2c1,67.2% (inactive),87.6% (inactive),88.2% (inactive),102% (inactive),82.3% (inactive),63.4% (inactive),26% (inactive),98.7% (inactive)
O=C(Cn1cccc(Nc2ccccc2)c1=O)Nc1ccccc1,93.9% (inactive),106% (inactive),97.3% (inactive),102% (inactive),96.1% (inactive),98.6% (inactive),109% (inactive),110% (inactive)
Cc1cc2c3ccccc3ccc2[n+]2ccccc12,4.64% (active),-2.46% (active),76.5% (inactive),33% (inactive),27.2% (inactive),43.5% (inactive),47% (inactive),25.9% (inactive)
CN1CCN(c2ccc(Nc3c4ccccc4nc4ccccc34)cc2)CC1,102% (inactive),112% (inactive),110% (inactive),106% (inactive),99.1% (inactive),104% (inactive),113% (inactive),105% (inactive)
